Inconclusive results are not listed. A number with no mark means an inactive call. Active and inactive are the calls of the source. Calls come from the whole dose curve; as a rule, active = well fitted cell-killing curve with a large enough effect; inconclusive = small, poorly fitted or top-dose-only effect, or effect the other way; inactive = no such curve, though single readings can be large or run the other way.
The compounds below were run on HeLa (assay: Confirmatory qHTS for gynecologic anti-cancer compounds from libraries of approved drugs and bioactive compounds). Conditions: gynecologic cancer cell panel viability, ATPlite luminescence, 48 h; series mostly up to 57.6 µM; activity change, negative = viability loss: at the top concentration.
Method in brief: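 Cells (1,000/well) plated 16 h, then exposed 48 h at 37 °C to 11 concentrations (1:3) from 57.5 uM to 0.977 nM. Viability by ATPlite luminescence after 15 min; IC50 derived, with HEK 293T used for selectivity index.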
% is set by controls: 0 for no effect and ±100 for the full control effect; potency is the fitted concentration of half-maximal effect.
Note: nearly all actives have a fitted effect of over 55% in size.

Structure (SMILES) | Potency | activity change, negative = viability loss
Cc1cc(CN2CCN(c3c(Br)cnc4nc(-c5ccc(N6CCN(C)CC6)cc5)[nH]c34)CC2)no1 | 3.06 µM (active) | –
Cc1nc(Nc2n[nH]c3c2CN(C(=O)NC(CN(C)C)c2ccccc2)C3(C)C)c2sccc2n1 (configuration not stated) | 3.06 µM (active) | –
COc1cccc2cc(-c3nc(C4CCC(C(=O)O)CC4)n4ncnc(N)c34)[nH]c12 (configuration not stated) | 4.85 µM (active) | –
COC(C(=O)N1Cc2[nH]nc(NC(=O)c3ccc(N4CCN(C)CC4)cc3)c2C1)c1ccccc1 (configuration not stated) | 0.243 µM (active) | –
Cc1ccc(C(=O)N(CCCN)C(c2oc3cc(Cl)ccc3c(=O)c2Cc2ccccc2)C(C)C)cc1 (configuration not stated) | 0.0137 µM (active) | –
CC(C)Nc1cc(-c2c[nH]c(C(=O)N[C@H](CO)c3cccc(Cl)c3)c2)c(Cl)cn1 | 21.7 µM (active) | –
CCn1c(-c2nonc2N)nc2c(C#CC(C)(C)O)ncc(OCC3CCCNC3)c21 (configuration not stated) | 21.7 µM (active) | –
COc1cc2nccc(Oc3ccc(NC(=O)C4(C(=O)Nc5ccc(F)cc5)CC4)cc3)c2cc1OC | 13.7 µM (active) | –
Nc1ccc(C(=O)Nc2cccc(-c3nc(N4CCOCC4)c4oc5ncccc5c4n3)c2)cn1 | 7.69 µM (active) | –
CN(C)C1CCN(C(=O)c2ccc(NC(=O)Nc3nc(N4CCOCC4)nc(N4CCOCC4)n3)cc2)CC1 | 0.769 µM (active) | –
Cc1nc(NC(=O)N2CCCC2C(N)=O)sc1-c1ccnc(C(C)(C)C(F)(F)F)c1 (configuration not stated) | 19.3 µM (active) | –
COc1cc(N2CCC(N3CCN(C)CC3)CC2)ccc1Nc1ncc(Cl)c(Nc2ccccc2S(=O)(=O)C(C)C)n1 | 0.769 µM (active) | –
CC(Oc1ccc2[nH]nc(/C=C/c3cnn(CCO)c3)c2c1)c1c(Cl)cncc1Cl (configuration not stated) | 0.172 µM (active) | –
COc1cc2c(cc1-c1c(C)noc1C)ncc1[nH]c(=O)n(C(C)c3ccccn3)c12 (configuration not stated) | 0.544 µM (active) | –
CC(C)CC(=O)Nc1n[nH]c2c1CN(C(=O)C1CCN(C)CC1)C2(C)C | 3.43 µM (active) | –
Cc1ccc2nc(N)[nH]c(=O)c2c1Sc1ccncc1 | 8.63 µM (active) | –
Cn1cnc2c(F)c(Nc3ccc(Br)cc3Cl)c(C(=O)NOCCO)cc21 | – | -20%
Cc1nc(N)nc(N)c1-c1ccc(Cl)c(Cl)c1 | 3.06 µM (active) | –
COc1cc2c(Oc3ccc(-c4cnc(Nc5ccc(F)cc5)n(C)c4=O)cc3F)ccnc2cc1OCCCN1CCOCC1 | 21.7 µM (active) | –

Structure (SMILES) | Potency | activity change, negative = viability loss
CNC(=O)c1ccccc1Sc1ccc2c(/C=C/c3ccccn3)n[nH]c2c1 | 3.06 µM (active) | –
CCCCN(CCCC)CC(O)c1cc(Cl)cc2c1-c1ccc(Cl)cc1/C2=C/c1ccc(Cl)cc1 (configuration not stated) | – | -17.5%
CCN1CCN(Cc2ccc(-c3cc4c(NC(C)c5ccccc5)ncnc4[nH]3)cc2)CC1 (configuration not stated) | 30.6 µM (active) | –
COCCOc1ccc2c(c1)ncn2-c1ccc2cccc(N3CCC(N)CC3)c2n1 | 12.2 µM (active) | –
CCN(CC)CCCC(C)Nc1ccnc2cc(Cl)ccc12 (configuration not stated) | – | -1.82% [at 19.5 µM]
CN1CCN(CCOc2cc(OC3CCOCC3)c3c(Nc4c(Cl)ccc5c4OCO5)ncnc3c2)CC1 | – | 1.73%
CC[C@@]1(O)C(=O)OCc2c1cc1n(c2=O)Cc2cc3cc(O)ccc3nc2-1 | 0.968 µM (active) | –
NC(=O)c1cnc(-c2ccc(C3(N)CCC3)cc2)c(-c2ccccc2)c1 | 30.6 µM (active) | –
O=C(c1ccc(F)c(F)c1Nc1ccc(I)cc1F)N1CC(O)([C@@H]2CCCCN2)C1 | 21.7 µM (active) | –
NS(=O)(=O)c1ccc(Nc2nc(OCC3CCCCC3)c3[nH]cnc3n2)cc1 | 24.3 µM (active) | –
Cc1csc(NC(=O)c2sc3nc4c(c(C(F)(F)F)c3c2N)CCC4)n1 | 1.93 µM (active) | –
CN(Cc1cnc2nc(N)nc(N)c2n1)c1ccc(C(=O)N[C@@H](CCC(=O)O)C(=O)O)cc1 | – | 28.4%
CC(C)n1nc(-c2cc3cc(O)ccc3[nH]2)c2c(N)ncnc21 | 5.44 µM (active) | –
O=C(c1ccc(/C=C/c2n[nH]c3ccccc23)cc1)N1CCNCC1 | 3.43 µM (active) | –
COc1c(C)c2c(c(O)c1C/C=C(\C)CCC(=O)OCCN1CCOCC1)C(=O)OC2 | 2.43 µM (active) | –
O=C(/C=C/c1cccc(S(=O)(=O)Nc2ccccc2)c1)NO | 5.3 µM (active) | –
Cc1cc(Nc2nc(N[C@@H](C)c3ncc(F)cn3)ncc2Cl)n[nH]1 | 0.968 µM (active) | –
Cc1c(NC(=O)OCC2COCCN2)cn2ncnc(Nc3ccc4c(cnn4Cc4cccc(F)c4)c3)c12 (configuration not stated) | 34.3 µM (active) | –
